Here are results for 40 compounds from ChEMBL document CHEMBL3988442, “University of Dundee, Small-Polar-MMV Screening Library” (2021).

Molecules are shown by their SMILES.

The first assay deals with T1, Aspartate--tRNA(Asp/Asn) ligase (Mycobacterium tuberculosis (strain ATCC 25618 / H37Rv)) (UniProt P9WFW3).
T1 sequence (whole entry): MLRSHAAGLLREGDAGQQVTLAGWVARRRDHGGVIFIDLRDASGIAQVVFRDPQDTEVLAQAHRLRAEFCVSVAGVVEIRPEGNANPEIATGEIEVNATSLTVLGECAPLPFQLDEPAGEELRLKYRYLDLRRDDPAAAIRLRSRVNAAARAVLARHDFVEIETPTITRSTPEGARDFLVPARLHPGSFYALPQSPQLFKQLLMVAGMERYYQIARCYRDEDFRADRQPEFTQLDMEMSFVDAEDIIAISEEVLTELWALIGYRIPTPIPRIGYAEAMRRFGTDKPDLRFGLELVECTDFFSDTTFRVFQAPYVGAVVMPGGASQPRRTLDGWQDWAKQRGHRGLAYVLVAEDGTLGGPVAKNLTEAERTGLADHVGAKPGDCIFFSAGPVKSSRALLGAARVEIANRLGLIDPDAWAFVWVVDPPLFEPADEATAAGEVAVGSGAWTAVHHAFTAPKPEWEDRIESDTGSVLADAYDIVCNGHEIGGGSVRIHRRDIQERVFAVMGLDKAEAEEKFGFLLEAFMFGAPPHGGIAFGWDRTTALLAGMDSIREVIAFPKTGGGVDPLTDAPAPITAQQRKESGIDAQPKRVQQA
Kind of assay: Assay for Asp RNA synthetase-1 from Mycobacterium tuberculosis. Format: functional. Also on record: scale not given: direction of the effect not stated beside the values. The conditions noted are these: 30 µM.
On to `c1ccc(Cn2cc(CNC3CCc4ncnn4C3)cn2)cc1` (stereo not given), for which the Percent Effect was -2.87%.

For the compound `O=C(NCCc1nnc2n1CCC2)NCC1(c2cccc(F)c2)CC1`, the Percent Effect is -2.55%.

For `Cc1csc(N2CCN(C(=O)CCNc3ncccn3)CC2)n1`, the Percent Effect is 1.38%.

`C1CC(CN2CCOCC3(CCN(C4CCOCC4)C3)C2)CCO1` (stereo not given): the Percent Effect is 3.19%.

With `O=C(Cc1c[nH]c2ccccc12)N1CCC(Nc2cccnn2)CC1`, the Percent Effect was 1.83%.

In the case of `COC(=O)CCc1c(C)nn(-c2nc(C)cc(=O)[nH]2)c1C`, the Percent Effect is -5.2%.

Take `Cn1nc2c(cc1=O)CN(Cc1nc(-c3cccs3)no1)CC2`: the Percent Effect was found to be 1.81%.

As to `O=C(O)c1cc(S(=O)(=O)Nc2ccc(Cl)cc2)cc2c1OCCO2`, the Percent Effect stood at 0.0437%.

In the case of `COCC1CC2(CCN(Cc3cnn(C)c3)CC2)CN1C(C)C` (stereo not given), the Percent Effect came out at 10.7%.

On to `O=C(NCC1CC1)C1CN(C(=O)c2ccncc2)CC12CCOCC2` (stereo not given), for which the Percent Effect came out at 3.22%.

On to `Cc1cc(N2CCN(CCO)CC2)nc(-c2ccncc2)n1`, for which the Percent Effect turned out to be 1.26%.

Turning to `CC(C)(C)n1ncc2c1NC(=O)CC2c1ccc(OCC(N)=O)cc1` (stereo not given), the Percent Effect was -2.88%.

As for `Cc1cc(CNC(=O)NC(C)c2ccc(N3CCOCC3)cc2)no1` (stereo not given), the Percent Effect stood at 5.56%.

Consider `CN(c1cccnn1)C1CCN(C(=O)c2ccc3c(c2)COC3)CC1`, for which the Percent Effect is -2.64%.

Turning to `Cc1ccc(C)c(NC(=O)c2n[nH]c(-n3cnnc3)n2)c1`, the Percent Effect is -4.33%.

As for `CS(=O)(=O)NC[C@]12COC[C@H]1CN(C(=O)c1ccoc1)C2`, the Percent Effect was found to be 0.452%.

Consider `COCc1cnc2n1CCN(C(=O)C1=CCCCC1)C2C` (stereo not given), for which the Percent Effect was -0.348%.

`CN(Cc1ccccc1)CC(O)Cn1cnc2ccccc2c1=O` (stereo not given): the Percent Effect was -0.611%.

Regarding `CS(=O)(=O)NCc1n[nH]c2c1CCN(C(=O)c1ccsc1)C2`, the Percent Effect worked out at 9.64%.

On to `CN(Cc1ccc2c(c1)OCCO2)C(=O)Cn1ccccc1=O`, for which the Percent Effect was -7.28%.

On to `CC(C)C1CN(c2ncc(F)cn2)CCC(=O)N1Cc1ccc(F)cc1` (stereo not given), for which the Percent Effect is 1.56%.

Consider `CCN(CC)C(=O)CCc1c(C)nc2cc(O)nn2c1C`, for which the Percent Effect is -1.56%.

`CNS(=O)(=O)c1cc(C(=O)NC2CCOc3ccccc32)cc(C)c1C` (stereo not given): the Percent Effect was -2.19%.

With `O=C1NCc2ccc(NC(=O)C3CCCN3c3nccs3)cc21` (stereo not given), the Percent Effect is 0.522%.

In the case of `CCn1c(CN2CCC(O)(C(=O)OC)CC2)nc2c(F)cccc21`, the Percent Effect is -3.57%.

With `CCn1ncc(CN2CCc3c(nc(-c4cccnc4)[nH]c3=O)C2)c1C`, the Percent Effect is -5.25%.

`O=C(NCc1cc[nH]n1)NCC(c1ccc(F)cc1)N1CCOCC1` (stereo not given): the Percent Effect is -0.433%.

For `Cn1c2c(ccc1=O)CC(NS(C)(=O)=O)CC2` (stereo not given), the Percent Effect is -0.956%.

As to `CCc1nccn1C1CCCN(C(=O)CCc2nccs2)C1` (stereo not given), the Percent Effect amounted to 2.69%.

As to `CC(C)(C)C(O)CN1CCN(C(=O)c2cccc3[nH]ncc23)CC1` (stereo not given), the Percent Effect is -5.46%.

Turning to `O=C(NCC1CCN(Cc2ccsc2)CC1)NC1CC1`, the Percent Effect worked out at 4.04%.

With `CCc1sc(-c2nnc(CNCCn3cc(C)cn3)o2)cc1C`, the Percent Effect worked out at 2.52%.

On to `CN(Cc1cnn(C)c1)C(=O)NC1CCS(=O)(=O)C1` (stereo not given), for which the Percent Effect was -2.67%.

In the case of `CN1CCc2nc(C3CCN(C(=O)CCC4CCCC4)CC3)ncc2C1`, the Percent Effect came to 2.63%.

Turning to `COc1ccc(CN2CCCC3(CCN(c4ccsc4)C3=O)C2)cc1` (stereo not given), the Percent Effect came out at 1.46%.

Consider `Cc1ccccc1CN1CCN(CC(=O)Nc2cccnc2)CC1`, for which the Percent Effect is -2.08%.

On to `Cn1ccc(C(=O)N2CCN(c3cc(C#N)ccn3)CC2)cc1=O`, for which the Percent Effect stood at 3.75%.

Regarding `c1cnn(Cc2nnc3n2CCCN(CC2CCOCC2)C3)c1`, the Percent Effect is 2.52%.

As for `Cc1cnn(C2CN(Cc3nc(-c4ccco4)no3)C2)c1`, the Percent Effect was -7.28%.

Turning to `COc1c(C2CCCN2C(=O)c2ccc3cc[nH]c3c2)c(C)nn1C` (stereo not given), the Percent Effect was -1.15%.

For the next assay, the target named is Shiga toxin 2 (Escherichia coli O157:H7) (UniProt P09385+P09386). The assay is described as follows: E. coli 0.157:H7 Shiga Toxin SOP - stx2 screening assay. Format: functional. Particulars: 30 µM. Also on record: scale not given: direction of the effect not stated beside the values.
With `c1ccc(Cn2cc(CNC3CCc4ncnn4C3)cn2)cc1` (stereo not given), the Percent Effect was -22.8%.

On to `O=C(NCCc1nnc2n1CCC2)NCC1(c2cccc(F)c2)CC1`, for which the Percent Effect was 4.87%.

Consider `Cc1csc(N2CCN(C(=O)CCNc3ncccn3)CC2)n1`, for which the Percent Effect worked out at 21.6%.

As to `C1CC(CN2CCOCC3(CCN(C4CCOCC4)C3)C2)CCO1` (stereo not given), the Percent Effect is -4.37%.

With `O=C(Cc1c[nH]c2ccccc12)N1CCC(Nc2cccnn2)CC1`, the Percent Effect was -4.79%.

Turning to `COC(=O)CCc1c(C)nn(-c2nc(C)cc(=O)[nH]2)c1C`, the Percent Effect was -12.7%.

For `Cn1nc2c(cc1=O)CN(Cc1nc(-c3cccs3)no1)CC2`, the Percent Effect was found to be 3.81%.

For the compound `O=C(O)c1cc(S(=O)(=O)Nc2ccc(Cl)cc2)cc2c1OCCO2`, the Percent Effect is -7.1%.

`COCC1CC2(CCN(Cc3cnn(C)c3)CC2)CN1C(C)C` (stereo not given): the Percent Effect is -9.26%.

For the compound `O=C(NCC1CC1)C1CN(C(=O)c2ccncc2)CC12CCOCC2` (stereo not given), the Percent Effect is -21.5%.

As to `Cc1cc(N2CCN(CCO)CC2)nc(-c2ccncc2)n1`, the Percent Effect is -27.4%.

Consider `CC(C)(C)n1ncc2c1NC(=O)CC2c1ccc(OCC(N)=O)cc1` (stereo not given), for which the Percent Effect stood at 21.3%.

For `Cc1cc(CNC(=O)NC(C)c2ccc(N3CCOCC3)cc2)no1` (stereo not given), the Percent Effect is -23.6%.

With `CN(c1cccnn1)C1CCN(C(=O)c2ccc3c(c2)COC3)CC1`, the Percent Effect is 13.1%.

Take `Cc1ccc(C)c(NC(=O)c2n[nH]c(-n3cnnc3)n2)c1`: the Percent Effect is -11.6%.

In the case of `CS(=O)(=O)NC[C@]12COC[C@H]1CN(C(=O)c1ccoc1)C2`, the Percent Effect is -5.39%.

Take `COCc1cnc2n1CCN(C(=O)C1=CCCCC1)C2C` (stereo not given): the Percent Effect was -61.5%.

With `CN(Cc1ccccc1)CC(O)Cn1cnc2ccccc2c1=O` (stereo not given), the Percent Effect is -4.12%.

Regarding `CS(=O)(=O)NCc1n[nH]c2c1CCN(C(=O)c1ccsc1)C2`, the Percent Effect is -7.46%.

Consider `CN(Cc1ccc2c(c1)OCCO2)C(=O)Cn1ccccc1=O`, for which the Percent Effect is -21.6%.

For `CC(C)C1CN(c2ncc(F)cn2)CCC(=O)N1Cc1ccc(F)cc1` (stereo not given), the Percent Effect was -4.93%.

With `CCN(CC)C(=O)CCc1c(C)nc2cc(O)nn2c1C`, the Percent Effect is -6.53%.

As to `CNS(=O)(=O)c1cc(C(=O)NC2CCOc3ccccc32)cc(C)c1C` (stereo not given), the Percent Effect was 3.19%.

For the compound `O=C1NCc2ccc(NC(=O)C3CCCN3c3nccs3)cc21` (stereo not given), the Percent Effect is -17.5%.

Regarding `CCn1c(CN2CCC(O)(C(=O)OC)CC2)nc2c(F)cccc21`, the Percent Effect was -24.9%.

For `CCn1ncc(CN2CCc3c(nc(-c4cccnc4)[nH]c3=O)C2)c1C`, the Percent Effect is -14.2%.

Regarding `O=C(NCc1cc[nH]n1)NCC(c1ccc(F)cc1)N1CCOCC1` (stereo not given), the Percent Effect was -14.2%.

`Cn1c2c(ccc1=O)CC(NS(C)(=O)=O)CC2` (stereo not given): the Percent Effect is -18%.

In the case of `CCc1nccn1C1CCCN(C(=O)CCc2nccs2)C1` (stereo not given), the Percent Effect amounted to 16.2%.

Take `CC(C)(C)C(O)CN1CCN(C(=O)c2cccc3[nH]ncc23)CC1` (stereo not given): the Percent Effect was -5.59%.

In the case of `O=C(NCC1CCN(Cc2ccsc2)CC1)NC1CC1`, the Percent Effect was -10.9%.

`CCc1sc(-c2nnc(CNCCn3cc(C)cn3)o2)cc1C`: the Percent Effect is -107%.

On to `CN(Cc1cnn(C)c1)C(=O)NC1CCS(=O)(=O)C1` (stereo not given), for which the Percent Effect came to 14.6%.

In the case of `CN1CCc2nc(C3CCN(C(=O)CCC4CCCC4)CC3)ncc2C1`, the Percent Effect is -43.2%.

Consider `COc1ccc(CN2CCCC3(CCN(c4ccsc4)C3=O)C2)cc1` (stereo not given), for which the Percent Effect is -4.23%.

Consider `Cc1ccccc1CN1CCN(CC(=O)Nc2cccnc2)CC1`, for which the Percent Effect was 17%.

`Cn1ccc(C(=O)N2CCN(c3cc(C#N)ccn3)CC2)cc1=O`: the Percent Effect stood at 1.09%.

Turning to `c1cnn(Cc2nnc3n2CCCN(CC2CCOCC2)C3)c1`, the Percent Effect worked out at 18.5%.

For `Cc1cnn(C2CN(Cc3nc(-c4ccco4)no3)C2)c1`, the Percent Effect is 10.9%.

As to `COc1c(C2CCCN2C(=O)c2ccc3cc[nH]c3c2)c(C)nn1C` (stereo not given), the Percent Effect is 3.54%.
